Screening data deposited in PubChem BioAssay by National Center for Advancing Translational Sciences (NCATS).
Most compounds without a hit are left out; they make up all but 1.2% or so of the library.
TRb-SRC2 inh = inhibitors of human thyroid hormone receptor beta-SRC2 interaction | P10828 | TRbeta-SRC2 peptide binding, fluorescence polarization; receptor liganded with 1 µM T3 | Potency, µM (highest dose often 106 µM), hits mostly inhibitors | hit rate 0.065% among 280,000; further: nearly all actives have a fitted effect of over 50% in size
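Compounds were added to 0.6 uM TRb ligand-binding domain and 20 nM Texas Red-labeled SRC2 peptide in Tris buffer containing 1 uM T3, incubated 5 hr at ambient temperature, then read by fluorescence polarization.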
VDR inhibitor = blocks the human vitamin D receptor. VDR-SRC2-3 peptide fluorescence polarization, 2 h. Potency, µM, hits mostly inhibitors. P11473. AID 504847. hit rate 0.93% among 400,000
Target sequence (P11473 whole entry, looked up): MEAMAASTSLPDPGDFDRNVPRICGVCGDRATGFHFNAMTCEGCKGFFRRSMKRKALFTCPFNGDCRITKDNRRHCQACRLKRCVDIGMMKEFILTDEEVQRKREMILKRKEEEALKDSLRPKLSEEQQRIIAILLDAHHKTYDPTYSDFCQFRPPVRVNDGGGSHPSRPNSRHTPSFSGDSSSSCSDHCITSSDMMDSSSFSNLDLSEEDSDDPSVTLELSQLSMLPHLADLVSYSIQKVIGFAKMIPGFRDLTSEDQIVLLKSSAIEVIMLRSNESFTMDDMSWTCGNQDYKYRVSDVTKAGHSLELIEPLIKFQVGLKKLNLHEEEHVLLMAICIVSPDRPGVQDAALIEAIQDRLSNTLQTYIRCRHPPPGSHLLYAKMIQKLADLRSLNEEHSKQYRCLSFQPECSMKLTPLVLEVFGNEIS
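Reagent solutions, kept cold and dark, are dispensed first; compounds are then pinned in at 23 nl, plates briefly spun, and incubated 2 h at ambient temperature. Inhibition of VDR–SRC2-3 peptide binding is read by fluorescence polarization.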
KAT2A inh = blocks human GCN5L2 histone acetyltransferase | Q92830 | GCN5L2 HAT assay, ThioGlo1 CoA-SH fluorescence | Potency, µM (top dose mostly 58.9 µM), most hits filed as inhibitors | hit rate 0.21% among 390,000
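qHTS, 1536-well. 20nM enzyme, pH 7.5 HEPES/EDTA/Tween-20 buffer; 15 min compound preinc., RT. Start: 75uM H3(1-25), 70uM AcCoA, 50uM ThioGlo1. Read Ex340/Em540 at t=0 (autofluorescence flag) and t=20 min.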
GoLoco inh red = RGS12 GoLoco-Gai1 interaction inhibition. P63096. Gai1:RGS12 GoLoco peptide FP, rhodamine, 10 min. Potency, µM (top dose mostly 61.6 µM), usual class: inhibitors. hit rate 0.44% among 230,000; active means well fitted inhibition curve with a large enough effect, not every such curve was filed as active; inactive means no such curve, though single readings can be large or run the other way; further: nearly all actives have a fitted effect of over 30% in size
TR SRC2 fluor cs = counter-screen for TRb-SRC2 inhibitors: fluorescence interference. TRb/SRC2 Texas Red total fluorescence interference. Potency, µM (top dose mostly 106 µM). hit rate 0.29% among 280,000. AID 1479; active means well fitted curve in either direction with a large enough effect; inconclusive means small, poorly fitted or top-dose-only effect
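Human TRβ ligand-binding domain (0.6 uM) and Texas Red SRC2 peptide (20 nM) in Tris buffer with 1 uM T3 and 5% DMSO were incubated with pinned compound for 5 hr at ambient temperature. Total fluorescence was computed as S + 2P (555/632 nm).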
USP1-UAF1 confirm = validation of human USP1/UAF1 inhibitors; AID 540327; shares compounds with VDR inhibitor; Ub-Rhodamine cleavage, fluorescence kinetic read; Potency, µM (titrated, usually from 56.8 µM), actives largely listed as inhibitors; hit rate 50% among 50
VDR confirm = confirmation of human vitamin D receptor inhibitors. shares compounds with VDR inhibitor. VDR-coactivator inhibition assay, qHTS confirmation. Potency, µM, most hits filed as inhibitors. hit rate 89% among 840. AID 602199
VDR FP fluor = blocks human VDR-coactivator binding in fluorescein assay; shares compounds with VDR inhibitor; hit rate 48% among 840; AID 602200; VDR-coactivator binding, fluorescein fluorescence polarization; Potency, µM (top dose mostly 57.1 µM), usual class: inhibitors
VDR bla = VDR (human) inhibition, cell-based beta-lactamase validation; VDR beta-lactamase reporter cells, FRET ratio; cells co-treated with VDR agonist LG190178; Potency, µM (titrated, usually from 46.1 µM), hits mostly inhibitors; hit rate 23% among 840; shares compounds with VDR inhibitor
VDR cytotox = counter-screen for vitamin D receptor inhibitors: cytotoxicity; shares compounds with VDR inhibitor; cytotoxicity counter-screen, cell viability, qHTS; Potency, µM (top dose mostly 48.3 µM), hits mostly cytotoxic; hit rate 18% among 840; further: nearly all actives have a fitted effect of over 75% in size
Numbers stand for hits; i = inactive; ? = inconclusive; nt = not tested or not shown; [ ] = dose if it differs, or a comment. Unless noted, the call rests on the fitted dose curve; in most records, active means well fitted curve in the direction sought with a large enough effect; inconclusive means small, poorly fitted or top-dose-only effect, or another doubt; inactive means no such curve, though single readings can be large; an effect the other way counts as inactive or inconclusive.

SMILES | TRb-SRC2 inh | VDR inhibitor | KAT2A inh | GoLoco inh red | TR SRC2 fluor cs | VDR confirm | VDR FP fluor | VDR bla | VDR cytotox | others
CCOc1ccc(C(=O)CC(C(=O)O)N2CCCCC2)cc1 (configuration not stated) | nt | 40µM | i | nt | nt | 24 | ? | i | i
COc1ccccc1C1=NNC(=Nc2cccc(S(=O)(=O)N(C)C)c2)SC1 | i | ? | i | i | i | ? | ? | i | ?
Nc1cccc2c(=O)[nH]ccc12 | i | i | i | nt | i | nt | nt | nt | nt
N=C(c1ccc2ccccc2c1)c1ccccc1Cc1ccccc1 | nt | nt | nt | i[14.2 µM] | nt | nt | nt | nt | nt
Cc1cc(/C=N/O)c(C)n1-c1ccccc1 | i | i | i | i | i | nt | nt | nt | nt
Cc1ccc(Nc2nc(=O)c3cccnc3s2)cc1 | i | i | i | i | i | nt | nt | nt | nt
CCCC(=O)OCCNc1cc(Sc2nccn2C)c2nonc2c1[N+](=O)[O-] | i | 50µM | i | i | i | 8.4 | ? | 16µM | 21µM
COc1ccc(C2CC(c3ccccc3)=NN2C(=O)COC(=O)c2cccnc2Cl)cc1 (configuration not stated) | i | i | i | i | i | nt | nt | nt | nt
CCOc1ccc(/C=C/C(=O)c2cc(Br)ccc(=O)c2O)cc1 | i | 50.1µM | i | i | i | 13.4 | i | i | i
Cc1ccc(S(=O)(=O)CCC(=O)c2cccc([N+](=O)[O-])c2)cc1 | nt | 15.8µM | i | nt | nt | 3.55 | 3.16µM | ? | ?
CCCCN1C(=O)C(=Nc2cccc3cnccc23)c2ccccc21 | i | 50µM | i | i | i | 15 | ? | i | i
CC1(C)CC(=O)C(C(C2=C(O)CC(C)(C)CC2=O)c2ccc(O)c([N+](=O)[O-])c2)=C(O)C1 | i | 79µM | i | i | i | 9.5 | ? | i | i
Cc1cccc(CS(=O)(=O)c2ncc(Cl)c(C(=O)Nc3nc4ccc(F)cc4s3)n2)c1 | i | i | i | nt | i | nt | nt | nt | nt
O=C(Nc1ccccc1F)c1nc(S(=O)(=O)Cc2ccccc2F)ncc1Cl | i | 14µM | i | nt | i | 2.8 | 8.9µM | ? | 12µM
COc1cc(C=O)c([N+](=O)[O-])cc1OC | i | nt | nt | i | i | nt | nt | nt | nt
O=C(O)c1ccc(C(=O)O)c(C(=O)O)c1 | i | nt | nt | nt | i | nt | nt | nt | nt
COC(=O)C1=C(C)N(Cc2ccccc2)[C@]23O[C@](C(=O)OC)(C(=O)N2C1c1ccccc1)C(c1ccccc1)C3C(=O)c1ccccc1 (some centres not stated) | i[11.2 µM] | nt | nt | nt | i[11.2 µM] | nt | nt | nt | nt
CC[C@@H]1C(c2cccc(C)c2)=NN(c2ccc(Br)cc2)[C@H]1C(=O)N1CCOC1=O | i | i | ? | i | i | nt | nt | nt | nt
Cc1nccn1-c1c([N+](=O)[O-])c(=O)n(C)c2ccccc12 | i | i | i | i | i | nt | nt | nt | nt
CCOCCOCC | i | nt | nt | i | i | nt | nt | nt | nt
CCc1ccc(NC(=O)Cn2c(SCc3ccc(C)cc3)nc3ccncc32)cc1 | nt | i | nt | nt | nt | nt | nt | nt | nt
O=C(NNc1cc(Br)c(O)c(Br)c1)c1ccccc1 | i | 79µM | i | i | i | ? | ? | i | i
Cc1c(Cl)cccc1NC(=O)Cn1cccc1 | i | i | i | i | i | nt | nt | nt | nt
Cc1cccc(CS(=O)(=O)c2ncc(Cl)c(C(=O)Nc3c(C)cccc3C)n2)c1 | nt | 22µM | i | nt | nt | 6.7 | ? | 15µM | ?
CC(=O)OCC1OC(n2cc(F)c(=O)[nH]c2=O)C(OC(C)=O)C1OC(C)=O (configuration not stated) | nt | i | nt | nt | nt | nt | nt | nt | nt
N#CC(C#N)=NNc1ccc(S(=O)(=O)N2CCCCC2)cc1 | i | 8.91µM | i | i | i | 6.7 | 3.16µM | i | ?
O=C(/C=C/c1cccnc1)c1ccc([N+](=O)[O-])cc1 | nt | ? | i | nt | nt | 7.9 | 8.9µM | ? | ?
